This note sets out measurements from PubChem BioAssay (Tox21).

Experiment [1] in a line: qHTS assay for small molecule agonists of the p53 signaling pathway (AID 651631; calls by dose curve; further: nearly all actives have a fitted effect of over 15% in size). In outline:
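p53RE-bla HCT-116 cells; compounds 16 h, 37 °C; LiveBLAzer B/G FRET substrate 2 h RT; fluorescence intensity read-out, qHTS format.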

Experiment [2] in a line: qHTS assay for small molecules that induce genotoxicity in human embryonic kidney cells expressing luciferase-tagged ATAD5 (AID 651632). Further: nearly all actives have a fitted effect of over 15% in size. In outline: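 Reporter cells (HEK293T) express luciferase-tagged ATAD5, a protein that accumulates after DNA damage. Treat 16 hr at 37C/5% CO2, add Amplite, wait 30 min at RT, and read luminescence.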
Experiment [3] can be described thus: qHTS assay for small molecules that induce genotoxicity in human embryonic kidney cells expressing luciferase-tagged ATAD5 - cell viability (AID 651634; calls by dose curve; further: nearly all actives have a fitted effect of over 25% in size). In a few lines:
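Seeding of 2,000 HEK293T ATAD5-luciferase cells per well preceded pin-tool compound transfer. Plates sat 15.5 hr at 37C under 5% CO2, then fluorescence was read after 30 min with CellTiter-Fluor.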

A short description of experiment [4]: qHTS assay for small molecule disruptors of the mitochondrial membrane potential - cell viability (AID 720634; calls by dose curve;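 further: human HepG2 liver cancer cells; series mostly up to about 83 µM; nearly all actives have a fitted effect of over 20% in size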). In outline:
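Measuring cytotoxicity alongside mitochondrial potential, the screen quantified ATP by luminescence in HepG2 cells after 1 hr compound incubation and a 30 min room-temperature CellTiter-Glo step.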

Experiment [5] in a line: qHTS assay to test for compound auto fluorescence at 590 nm (red) in HepG2 cells (AID 720674). In outline: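 Compound auto-fluorescence is scored relative to Rose Bengal sodium, measured at 540/590 nm in live HepG2 cultures after 1 hr compound contact (37 C, 5% CO2).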
Experiment [6] can be described thus: qHTS assay to test for compound auto fluorescence at 535 nm (green) in HepG2 cells (AID 720675).
Experiment [7] is described as follows: qHTS assay to test for compound auto fluorescence at 460 nm (blue) in HEK293 cells (AID 720678). In a few lines:
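Measured: blue fluorescence (Ex 405/Em 460 nm) of compound-treated HEK293 cells, incubated overnight at 37C with 5% CO2 and scaled to triamterene equivalents.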

Experiment [8] in a line: qHTS assay to test for compound auto fluorescence at 590 nm (red) in HEK293 cells (AID 720679). In a few lines: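 Using HEK293 cells at 2,000 per well, the screen added 23 nL of each compound after cell attachment and incubated overnight (37C, 5% CO2). The plate reader then captured red-label fluorescence, Ex/Em 540/590nm.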
Experiment [9] is described as follows: qHTS assay to test for compound auto fluorescence at 460 nm (blue) in HEK293 cell free culture (AID 720681). In outline: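 Test compounds were pinned into cell-free culture medium (DMEM with 10% FBS) and fluorescence was read directly at Ex/Em 405/460 nm. Signals were expressed as fluorescence equivalents of triamterene, with DMSO vehicle as control.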
Experiment [10] can be described thus: qHTS assay to test for compound auto fluorescence at 535 nm (green) in HEK293 cell free culture (AID 720682). In a few lines: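 Cell-free medium (DMEM, 10% FBS) receives compound or DMSO by pintool. Plate read directly at Ex 485/Em 535 nm. Signal converted to fluorescein equivalency.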
Experiment [11] can be described thus: qHTS assay to test for compound auto fluorescence at 590 nm (red) in HEK293 cell free culture (AID 720683). In a few lines: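 Tox21 10K library compounds were pinned into cell-free DMEM with 10% FBS and fluorescence was read at excitation 540 nm. Activity is expressed as Rose Bengal sodium equivalency.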
A short description of experiment [12]: qHTS assay to test for compound auto fluorescence at 590 nm (red) in HepG2 cell free culture (AID 720684). In a few lines:
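Measured in medium alone (MEM containing 10% FBS) following pintool addition of compound; emission at 590 nm with 540 nm excitation, referenced to Rose Bengal sodium.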

Experiment [13] is described as follows: qHTS assay to test for compound auto fluorescence at 460 nm (blue) in HepG2 cell free culture (AID 720685). In outline:
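Compound (23 nL) or DMSO pinned into cell-free MEM with 10% FBS; blue fluorescence read at 405/460 nm excitation/emission, expressed as auto-fluorescence equivalency to triamterene.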

Experiment [14] can be described thus: qHTS assay to test for compound auto fluorescence at 535 nm (green) in HepG2 cell free culture (AID 720686).
A short description of experiment [15]: qHTS assay to test for compound auto fluorescence at 460 nm (blue) in HepG2 cells (AID 720687). In outline:
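Cells (2,000/well in MEM with 10% FBS) attached overnight at 37 C, then were exposed to compound or DMSO for 1 hr at 37 C, 5% CO2. Fluorescence read at Ex/Em 405/460 nm, expressed as triamterene-equivalent signal.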

Experiment [16] can be described thus: qHTS assay for small molecule disruptors of the mitochondrial membrane potential (AID 720635). Further: potency means the concentration at half of the fitted maximal effect. In a few lines: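 HepG2 cells (2,000/well) attached overnight at 37C, then took compound for 1 hr at 37C, 5% CO2. Mito-MPS dye was added for 30 min; fluorescence was read at 490/535 nm (monomers) and 540/590 nm (aggregates).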
Experiment [17] in a line: qHTS assay to test for compound auto fluorescence at 535 nm (green) in HEK293 cells (AID 720680).
For experiment [18], the target named is Glucocorticoid receptor (Homo sapiens) (UniProt P04150). In words: qHTS assay to identify small molecule agonists of the glucocorticoid receptor (GR) signaling pathway (AID 720691; active means well fitted activation curve with a large enough effect in the signal ratio in the repeat runs, not every such curve was filed as active; the % refers to the signal ratio). In outline:
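Reporter read-out: fluorescence intensity following 2 h room-temperature LiveBLAzer B/G FRET substrate loading. Prior step: GR-bla HeLa cells held 4 h, then treated 18 h at 37 C.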

Experiment [19] shares this target. In words: qHTS assay to identify small molecule antagonists of the glucocorticoid receptor (GR) signaling pathway (AID 720692; active means well fitted inhibition curve with a large enough effect in the signal ratio in the repeat runs, not every such curve was filed as active; the % refers to the signal ratio). In a few lines:
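Dexamethasone (5 nM final) stimulated a stably integrated GRE-beta-lactamase reporter in HeLa cells during 18 h co-incubation with compounds; signal was quantified as fluorescence intensity of B/G FRET substrate after 2 h.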

A short description of experiment [20]: qHTS assay for small molecule agonists of the p53 signaling pathway - cell viability (AID 651633; calls by dose curve;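 further: p53RE-bla HCT reporter cells with a stable beta-lactamase p53 reporter; series mostly up to about 83 µM; nearly all actives have a fitted effect of over 30% in size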). In a few lines:
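p53RE-bla cells, seeded at 4,000 per well and rested 5 h at 37 C/5% CO2, received compounds in DMSO for 16 h at 37 C. CellTiter-Glo was then added, and luminescence was read after 30 min at room temperature to gauge cytotoxicity.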

Each structure is given as a SMILES string. Unmarked numbers belong to inactive results. Inconclusive results are not listed. Active and inactive are the calls of the source. Unless noted, the call rests on the fitted dose curve; in most records, active means well fitted curve in the direction sought with a large enough effect in the repeat runs; inconclusive means weak or mixed curves; inactive means no such curve, though single readings can be large; an effect the other way counts as inactive or inconclusive.
On the % scale 0 is the no-effect control and ±100 the full control effect.

Sequence of Glucocorticoid receptor (Homo sapiens) (P04150 whole entry, looked up): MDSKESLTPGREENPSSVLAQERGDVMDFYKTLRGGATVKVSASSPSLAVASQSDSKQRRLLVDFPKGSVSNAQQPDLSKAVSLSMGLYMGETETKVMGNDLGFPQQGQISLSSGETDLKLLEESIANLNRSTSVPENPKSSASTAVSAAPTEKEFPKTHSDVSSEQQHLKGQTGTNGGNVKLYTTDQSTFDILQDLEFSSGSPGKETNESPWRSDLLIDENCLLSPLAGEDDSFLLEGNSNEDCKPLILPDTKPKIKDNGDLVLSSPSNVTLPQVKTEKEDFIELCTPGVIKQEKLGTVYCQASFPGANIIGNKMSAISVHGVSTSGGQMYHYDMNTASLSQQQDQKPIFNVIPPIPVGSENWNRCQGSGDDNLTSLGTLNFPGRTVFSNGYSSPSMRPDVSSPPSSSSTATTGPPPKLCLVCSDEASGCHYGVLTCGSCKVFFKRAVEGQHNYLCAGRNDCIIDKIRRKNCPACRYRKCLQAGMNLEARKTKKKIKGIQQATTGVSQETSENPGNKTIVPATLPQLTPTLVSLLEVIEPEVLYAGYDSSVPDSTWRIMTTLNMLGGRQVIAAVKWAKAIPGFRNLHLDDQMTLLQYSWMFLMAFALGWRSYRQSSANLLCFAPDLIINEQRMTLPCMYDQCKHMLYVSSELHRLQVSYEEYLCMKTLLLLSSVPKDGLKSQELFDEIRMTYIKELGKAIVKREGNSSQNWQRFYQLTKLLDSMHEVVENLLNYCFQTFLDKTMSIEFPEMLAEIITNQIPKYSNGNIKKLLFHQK

With `BrCc1ccc(Br)cc1`, the Potency entry in [1], in experiment [3] and in [4] was “inactive” each time. In addition, the call in experiment [2], in [5], in experiment [6], in experiment [7], in [8] and in experiment [9] was inactive. Moreover, the compound was called inactive in [10], in experiment [11], in [12], in experiment [13], in [14] and in experiment [15].
Turning to `OP(O)c1ccccc1`, the Potency result in experiment [1], in [3], in experiment [4], in experiment [16], in experiment [18] and in [19] was “inactive” each time. For the same compound, the compound was classed as inactive in experiment [2], in [5], in experiment [6], in experiment [7], in [8] and in experiment [17]. For the same compound, the outcome in experiment [9], in experiment [10], in [11], in experiment [12], in experiment [13] and in [14] was inactive. Further, the compound was called inactive in [15].
With `C=CC1(C)OC(=O)N(c2cc(Cl)cc(Cl)c2)C1=O` (stereo not given), the Potency result in experiment [1], in experiment [20], in experiment [4], in experiment [18] and in [19] was “inactive” each time. The result in experiment [2], in experiment [5], in experiment [7], in experiment [8], in experiment [17] and in experiment [9] was inactive. For the same compound, the compound was called inactive in experiment [10], in experiment [11], in experiment [12], in [13], in experiment [14] and in experiment [15].
Consider `c1ccc2c(c1)CCNC2`, for which the Potency result in experiment [1], in [3] and in experiment [4] was “inactive” each time. Besides, the result in [2], in experiment [5], in experiment [6], in [7], in experiment [8] and in experiment [9] was inactive. Moreover, the compound was called inactive in experiment [10], in [11], in experiment [12], in [14] and in experiment [15].
As to `[O-][Br+2]([O-])O`, the Potency entry in experiment [1], in experiment [20], in [4], in experiment [18] and in [19] was “inactive” in each case. Besides, the outcome in experiment [2], in experiment [5], in experiment [6], in [7], in experiment [8] and in experiment [9] was inactive. The call in [10], in experiment [11], in [12], in experiment [14] and in experiment [15] was inactive.
With `O=C(Cl)c1ccccc1`, the Potency result in experiment [1], in experiment [3] and in [4] was “inactive” throughout. Further, the compound was called inactive in experiment [2], in experiment [5], in experiment [6], in [7], in experiment [8] and in experiment [17]. Besides, the call in experiment [9], in [10], in experiment [11], in [12], in [13] and in [14] was inactive. Further, the compound was classed as inactive in experiment [15].
Consider `CCN(CC)CCOC(=O)C(O)(c1ccccc1)c1ccccc1`, for which the Potency result in experiment [1], in experiment [20] and in experiment [18] was “inactive” throughout. For the same compound, the call in experiment [2], in experiment [5], in experiment [6], in [7], in experiment [8] and in experiment [9] was inactive. The compound was classed as inactive in experiment [10], in experiment [11], in [12], in experiment [13], in experiment [14] and in experiment [15].
For the compound `O=C/C=C/c1ccco1`, the Potency result in experiment [1], in experiment [3], in [4], in experiment [16], in experiment [18] and in [19] was “inactive” throughout. Moreover, the result in [2], in [5], in experiment [7], in experiment [8], in [9] and in experiment [10] was inactive. For the same compound, the outcome in [11], in [12], in experiment [13], in [14] and in experiment [15] was inactive.
On to `COc1ccccc1OC`, for which the Potency result in experiment [1], in [3], in experiment [4], in experiment [18] and in [19] was “inactive” each time. The result in experiment [2], in [5], in experiment [6], in [7], in experiment [8] and in experiment [17] was inactive. The outcome in experiment [9], in experiment [10], in experiment [11], in [12], in experiment [13] and in experiment [14] was inactive. For the same compound, the call in [15] was inactive.
`CNC(=O)O/N=C(/CSC)C(C)(C)C`: the Potency entry in [1], in experiment [20], in [18] and in experiment [19] was “inactive” throughout. For the same compound, the result in experiment [2], in experiment [6], in [7], in experiment [8], in experiment [17] and in [9] was inactive. The result in [10], in experiment [11], in experiment [12], in experiment [14] and in [15] was inactive.
Take `Clc1nc(Cl)nc(Nc2ccccc2Cl)n1`: the Potency entry in [1], in experiment [3], in experiment [4], in experiment [16], in experiment [18] and in [19] was “inactive” each time. For the same compound, the result in [2], in [6], in experiment [7], in experiment [8], in experiment [17] and in experiment [9] was inactive. Further, the call in experiment [10], in experiment [11], in experiment [12], in experiment [14] and in experiment [15] was inactive.
In the case of `[P]#[In]`, the Potency result in experiment [1], in experiment [20], in experiment [3], in [18] and in experiment [19] was “inactive” in each case. Also, the compound was called inactive in experiment [2], in experiment [7], in [8], in experiment [17], in [9] and in [10]. Also, the call in experiment [11], in experiment [12], in experiment [13], in experiment [14] and in experiment [15] was inactive.
For the compound `Oc1ccc(Cc2ccc(O)cc2)cc1`, the Potency entry in [1], in experiment [3], in experiment [4], in [18] and in experiment [19] was “inactive” in each case. For the same compound, the outcome in experiment [2], in [5], in experiment [6], in [7], in [8] and in experiment [17] was inactive. The compound was called inactive in [9], in [10], in [11], in [12], in experiment [14] and in experiment [15]. Further, the Potency in [16] is 54.9 µM (active).
Turning to `NCC1(CC(=O)O)CCCCC1`, the Potency entry in experiment [1], in experiment [3], in experiment [4], in experiment [18] and in [19] was “inactive” in each case. For the same compound, the call in [2] was inactive. The fluorescence, relative to Rose Bengal in [5] was 0.106% [at 18.6 µM]. Further, the fluorescence, % of triamterene in experiment [7] was 0.0823% [at 18.6 µM]. Also, the fluorescence, % of fluorescent control in experiment [8] is 0.0233% [at 18.6 µM]; in experiment [9], 0.0173% [at 18.6 µM]; in experiment [11], 0.0512% [at 18.6 µM]; in [13], 0.0583% [at 18.6 µM]; in experiment [15], 0.027% [at 18.6 µM]. Besides, the fluorescence, % of fluorescein in experiment [17] is 0.112% [at 18.6 µM]. Moreover, the activity change in experiment [10] is 0.0242% [at 18.6 µM]. In addition, the fluorescence, % of Rose Bengal in [12] was 0.0064% [at 18.6 µM]. The fluorescence, % of fluorescein control in experiment [14] is -0.0096% [at 18.6 µM].
